From the supplement of paper PMC9254222
Whole data set: some 1,100 compounds, median “Wnt reporter firefly/Renilla luciferase ratio relative to plate median” near 1.1, cut for the highest 2% near 1.6. Shown is part of a subset that was picked to be rich in the highest values.

System: HEK293T (UBE3A T485A transfected, BAR Wnt reporter)
Experiment: Wnt reporter firefly/Renilla luciferase ratio relative to plate median (fold (linear ratio)); higher = more Wnt/beta-catenin reporter activation
Conditions: 24 h
Method in brief: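 HEK293T cells carrying a transfected BAR firefly luciferase Wnt reporter, TK-Renilla and an expression plasmid were exposed to chemicals at 0.01–100 uM for 24 h, with dosing four hours after transfection. Readout used Dual-Glo luciferase. The firefly/Renilla ratio defined Wnt activity and raw Renilla defined cell health, each median-centred per plate. Figures are means of four biological replicates.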

Row | SMILES | Wnt reporter firefly/Renilla luciferase ratio (concentration: 0.1 uM) | Wnt reporter firefly/Renilla luciferase ratio (concentration: 1 uM) | Wnt reporter firefly/Renilla luciferase ratio (concentration: 10 uM) | Wnt reporter firefly/Renilla luciferase ratio (concentration: 100 uM) | Wnt reporter firefly/Renilla luciferase ratio (concentration: 0.01 uM)
1 | C[n+]1ccc(-c2cc[n+](C)cc2)cc1 [Paraquat] | 1.36 | 1.06 | 1.01 | 1.77 | 1.31
2 | CCCCCOC(=O)c1ccccc1C(=O)OCCCCC [Dipentyl phthalate] | 1.06 | 1.36 | 1.14 | 1.15 | –
3 | Cn1sc(Cl)cc1=O [5-Chloro-2-methyl-3(2H)-isothiazolone] | 1.28 | 1.07 | 1.07 | 0.458 | –
4 | Clc1ccccc1-c1nnc(-c2ccccc2Cl)nn1 [Clofentezine] | 1.25 | 0.999 | 1.19 | 1.59 | 1.31
5 | CCCC(=NOCC)C1=C(O)CC(CC(C)SCC)CC1=O (configuration not stated) [Sethoxydim] | 1.07 | 1.15 | 1.2 | 0.758 | 1.27
6 | Cc1ccc([N+](=O)[O-])cc1 [4-Nitrotoluene] | 0.766 | 0.567 | 0.741 | 0.771 | –
7 | CN(C)c1ccccc1 [N,N-Dimethylaniline] | 1.11 | 1.11 | 0.912 | 1.02 | –
8 | CC(Cl)(Cl)C(=O)O [Dalapon] | 1.05 | 1.18 | 1.08 | 1.25 | –
9 | COP(=S)(OC)Oc1ccc([N+](=O)[O-])cc1 [Methyl parathion] | 1.05 | 1.21 | 1.02 | 0.89 | 1.23
10 | N#Cc1cc(Br)c(O)c(Br)c1 [Bromoxynil] | 0.882 | 0.923 | 0.998 | 0.286 | 0.815
11 | CCOP(=O)(NC(C)C)Oc1ccc(SC)c(C)c1 (configuration not stated) [Fenamiphos] | 0.758 | 0.93 | 0.83 | 0.243 | 0.946
12 | Cc1cc(N=Nc2ccccc2C)ccc1N [2-Amino-5-azotoluene] | 1.18 | 0.968 | 1.06 | 0.582 | –
13 | CNC(=O)Oc1cccc2c1OC(C)(C)O2 [Bendiocarb] | 1.17 | 1.01 | 0.983 | 1.38 | 1.3
14 | CCCCOC(=O)[C@@H](C)Oc1ccc(Oc2ccc(C#N)cc2F)cc1 [Cyhalofop-butyl] | 0.959 | 1.06 | 0.848 | 0.697 | 1.1
15 | O=C(O)c1c(Cl)ccc2cc(Cl)cnc12 [Quinclorac] | 1.3 | 1.14 | 1.14 | 1.58 | 1.38
16 | CN1C2CC(OC(=O)C(CO)c3ccccc3)CC1C1OC12 (configuration not stated) [Scopolamine] | 1.56 | 1.15 | 1.24 | 1.26 | 1.61
17 | ClC1=C(Cl)C(Cl)(Cl)C(Cl)=C1Cl [Hexachlorocyclopentadiene] | 1.24 | 0.958 | 1.02 | 0.638 | –
18 | CCc1cccc(C)c1N(C(=O)CCl)C(C)COC (configuration not stated) [Metolachlor] | 1.6 | 0.921 | 0.833 | 0.28 | 0.768
19 | CC(C)Oc1cccc(NC(=O)c2ccccc2C(F)(F)F)c1 [Flutolanil] | 0.79 | 1.01 | 0.768 | 0.559 | 0.682
20 | C[C@]12CCC(=O)C=C1CC[C@@H]1[C@@H]2CC[C@]2(C)C(=O)CC[C@@H]12 [4-Androstene-3,17-dione] | 1.04 | 1.01 | 1.12 | 0.219 | –
21 | [Cl-].[Cl-].[Hg+2] [Mercuric chloride] | 1.21 | 1.07 | 1.69 | – | –

Row | SMILES | Wnt reporter firefly/Renilla luciferase ratio (concentration: 0.1 uM) | Wnt reporter firefly/Renilla luciferase ratio (concentration: 1 uM) | Wnt reporter firefly/Renilla luciferase ratio (concentration: 10 uM) | Wnt reporter firefly/Renilla luciferase ratio (concentration: 100 uM) | Wnt reporter firefly/Renilla luciferase ratio (concentration: 0.01 uM)
22 | CN(C)C(=O)Cl [Dimethylcarbamoyl chloride] | 0.982 | 1.32 | 1.35 | 1.31 | –
23 | CCNc1nc(Cl)nc(NC(C)(C)C#N)n1 [Cyanazine] | 0.905 | 0.962 | 0.88 | 1.15 | 0.787
24 | N#CC(Br)(Br)C(N)=O [2,2-Dibromo-3-nitrilopropionamide] | 1.26 | 1.24 | 1.3 | 1.23 | –
25 | CCCCCCCCOC(=O)c1ccccc1C(=O)OCCCCCCCC [Dioctyl phthalate] | 1.21 | 1.11 | 1.04 | 1.25 | –
26 | ClC1=C(Cl)C2(Cl)C3C4OC4C(Cl)C3C1(Cl)C2(Cl)Cl (configuration not stated) [Heptachlor epoxide] | 1.18 | 1.23 | 1.06 | 1.5 | –
27 | CCCCCCCCn1sccc1=O [Octhilinone] | 1.02 | 1.15 | 1.07 | – | –
28 | CO/N=C(/C1=NOCCO1)c1ccccc1Oc1ncnc(Oc2ccccc2Cl)c1F [Fluoxastrobin] | 1.27 | 0.946 | 0.315 | 1.23 | 1.16
29 | CC(C)(OOC(C)(C)c1ccccc1)c1ccccc1 [Dicumyl peroxide] | 1.15 | 0.998 | 0.968 | 1.39 | –
30 | C=CCOC(=O)c1ccccc1C(=O)OCC=C [Diallyl phthalate] | 1.17 | 1.04 | 1.22 | 1.09 | –
31 | COP(=S)(OC)SCN1C(=O)c2ccccc2C1=O [Phosmet] | 1.07 | 0.925 | 1.47 | 1.65 | –
32 | CCN(CC)C(=O)SCc1ccc(Cl)cc1 [Thiobencarb] | 1.27 | 1.52 | 1.02 | 1.54 | 0.948
33 | O=P(OC(CCl)CCl)(OC(CCl)CCl)OC(CCl)CCl | 1.19 | 0.764 | 1.31 | 0.44 | –
34 | O=[N+]([O-])C(Br)(CO)CO [Bronopol] | 1.17 | 1.15 | 1.07 | – | –
35 | c1ccc2c(c1)Nc1ccccc1S2 [Phenothiazine] | 1.08 | 1.01 | 0.726 | 0.188 | –
36 | CCOCCOC(C)=O [2-Ethoxyethyl acetate] | 1.05 | 0.896 | 1.18 | 1.3 | –
37 | c1ccc(-c2ccccc2)cc1 [Biphenyl] | 1.39 | 1.01 | 1.25 | 1.46 | –
38 | Cc1c(COC(=O)[C@H]2[C@@H](/C=C(\Cl)C(F)(F)F)C2(C)C)cccc1-c1ccccc1 [Bifenthrin] | 1.35 | 1.11 | 0.982 | 0.325 | 0.843
39 | Cn1cc(-c2ccccc2)c(=O)c(-c2cccc(C(F)(F)F)c2)c1 [Fluridone] | 1.28 | 0.917 | 0.825 | 0.175 | –
40 | Oc1c(Cl)cc(Cl)cc1Cl [2,4,6-Trichlorophenol] | 0.821 | 1.09 | 1.37 | 0.524 | –
41 | CCOP(=S)(OCC)SCSCC [Phorate] | 1.03 | 0.934 | 1.08 | 1.3 | –
42 | CNC(=O)N(C)c1nnc(C(C)(C)C)s1 [Tebuthiuron] | 1.39 | 1.32 | 1.67 | 1.5 | 1.35
